# Screen size: about 360,000 compounds; about 11,000 (3.1%) were called active. Cut-off read from the data, not from the text of the source: active = activity change below about -30%; inactive = the rest. This excerpt belongs to a sample that is enriched for actives.
# Biological target: D(1A) dopamine receptor (Homo sapiens) (UniProt P21728)
# Test: Antagonist of Human D 1 Dopamine Receptor: qHTS
# Conditions: HEK293 TREx D1 cells, calcium flux, dopamine EC80; at 10 µM; hits give low values
# Procedure, shortened: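 Using tetracycline-induced force-coupled D1 Hek293 cells and a calcium dye, signals were followed for 180 s after compound, then for 180 s after EC80 dopamine, to detect inhibitors.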
# % is set by controls: 0 for no effect and ±100 for the full control effect.
# Chain of D(1A) dopamine receptor (Homo sapiens) (P21728 whole entry, looked up): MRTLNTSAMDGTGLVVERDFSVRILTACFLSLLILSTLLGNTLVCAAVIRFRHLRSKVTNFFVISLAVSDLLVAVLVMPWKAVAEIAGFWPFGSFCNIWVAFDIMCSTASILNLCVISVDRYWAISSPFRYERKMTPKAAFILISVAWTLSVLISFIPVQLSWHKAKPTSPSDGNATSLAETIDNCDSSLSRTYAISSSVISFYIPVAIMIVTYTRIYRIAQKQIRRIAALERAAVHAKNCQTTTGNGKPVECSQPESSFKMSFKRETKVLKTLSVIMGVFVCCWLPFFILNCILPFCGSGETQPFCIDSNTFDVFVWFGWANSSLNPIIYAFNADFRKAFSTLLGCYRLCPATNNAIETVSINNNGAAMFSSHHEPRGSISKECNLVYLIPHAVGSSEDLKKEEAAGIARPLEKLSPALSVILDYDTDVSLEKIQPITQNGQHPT
row,SMILES,"activity change, negative = inhibition"
1,CCC(C(=O)Nc1cc(OC)ccc1OC)n1c(=O)c(C(F)(F)F)nc2ccccc21 (stereo unspecified),-23.6% (inactive)
2,Cc1ccccc1CSc1nc(-c2ccccc2)nc2c1Cc1c(CO)cnc(C)c1O2,-5.66% (inactive)
3,CN1CN(C)c2ccc([N+](=O)[O-])c3cccc1c23,1.14% (inactive)
4,CCCn1c2ccccc2c2cnn(CC(=O)N3CCCC(C(=O)OCC)C3)c(=O)c21 (stereo unspecified),13.4% (inactive)
5,COc1ccc(N(CC(=O)NC2CCCCC2)S(=O)(=O)c2c(C)[nH]c(=O)[nH]c2=O)cc1,-34% (active)
6,O=C(NCCCN1CCOCC1)c1ccccc1NS(=O)(=O)c1ccc(Br)cc1,-0.557% (inactive)
7,COc1ccc(C2C(C#N)=C(/N=C/N3CCOCC3)OC3=C2C(=O)CC(C)(C)C3)cc1OC (stereo unspecified),4.71% (inactive)
8,CCOc1ccc(C(NC(=O)c2cc(OC)c(OC)c(OC)c2)c2cc(Cl)c3cccnc3c2O)cc1 (stereo unspecified),1.85% (inactive)
9,O=C(NCc1ccc2c(c1)OCO2)c1c(O)nc2sccn2c1=O,2.36% (inactive)
10,O=C(Cn1c(-c2cccs2)cc2ccccc21)NCCc1ccc(Cl)cc1,-2.26% (inactive)
11,Cc1nc2nc(NCc3cccc(Br)c3)[nH]n2c(=O)c1Cc1ccccc1,-2.6% (inactive)
12,CCc1ccc(C(=O)N2CCN(S(=O)(=O)c3sc(C(=O)O)c(C)c3C(=O)O)CC2)cc1,-68.6% (active)
13,Cc1ccc(C2CCN(C(=O)c3cnn(-c4ccccc4Cl)c3C3CCN(C(=O)OC(C)(C)C)CC3)C2)cc1 (stereo unspecified),6.31% (inactive)
14,O=C(CO/N=C/c1ccc(OC(F)F)cc1)NCc1ccc(F)cc1,-6.98% (inactive)
15,O=C1CC(c2cccc(Cl)c2)CC(O)=C1C=Nc1ccccc1 (stereo unspecified),-3.8% (inactive)
16,CCn1cc2nc(SCc3cccc(F)c3)n(CCc3ccccc3)c(=O)c2n1,11.7% (inactive)
17,CC(C)(C)OC(=O)N1CCC(c2c(C(=O)NCCc3ccsc3)cnn2-c2ccc(F)cc2F)CC1,-6.33% (inactive)
18,CC1CCC(NC(=O)CNC(=O)c2ccc3ccccc3c2)CC1 (stereo unspecified),-16.3% (inactive)
19,N#Cc1nc(Nc2cccc(Cl)c2)nc(NC2CCCC2)n1,-6.69% (inactive)

row,SMILES,"activity change, negative = inhibition"
1,Cc1ccc(C(=O)N/C(=C\c2cn(C)c3ccccc23)C(=O)N2CCN(C)CC2)cc1,10.2% (inactive)
2,COc1ccc(S(=O)(=O)Nc2cccc3cccnc23)c(N)c1,8.2% (inactive)
3,COc1ccccc1CNc1ccc(-c2nc(-c3ccccc3C)no2)cc1[N+](=O)[O-],-10.5% (inactive)
4,CCc1ccc(NC(=O)CN2C(=O)CCSc3ccc(S(=O)(=O)N4CCCC4)cc32)cc1,4.1% (inactive)
5,CCc1ccccc1N(C)C(=O)C1CCCN(c2ncnc3onc(-c4ccc(F)cc4)c23)C1 (stereo unspecified),-2.86% (inactive)
6,Cc1ccc(S(=O)(=O)N2CCCc3cc(NS(=O)(=O)c4cc(C)ccc4C)ccc32)cc1,-3.71% (inactive)
7,CCOc1ccc(C(O)Cn2c(=N)n(CCN3CCCCC3)c3ccccc32)cc1 (stereo unspecified),3.59% (inactive)
8,CSc1ncc(C(=O)NCc2ccccc2Cl)c(C(F)(F)F)n1,2.06% (inactive)
9,O=S(=O)(NCC1CN(S(=O)(=O)c2ccc3c(c2)OCCO3)C1)c1c(F)cccc1F,2.66% (inactive)
10,Cc1ccc(C)c(N2CCN(C(=O)Cn3nc(C)c4sc5ccccc5c4c3=O)CC2)c1,5.73% (inactive)
11,COc1ccc(CNCCCO)cc1OC,14.1% (inactive)
12,CN(C)CCOC(=O)C(c1ccccc1)C1(O)CCCC1 (stereo unspecified),-42.6% (active)
13,CN(C)c1ccc(/C=C/C(=O)c2ccc(O)cc2)cc1[N+](=O)[O-],-31.2% (active)
14,COCCNS(=O)(=O)c1cc(-c2nn3c(C)nnc3c3ccccc23)ccc1C,-4.16% (inactive)
15,COc1cc(NC(=O)c2ccccc2NS(=O)(=O)c2ccc(Cl)s2)cc(OC)c1,-11.8% (inactive)
16,COc1ccc([C@H]2CC(=O)C=C(c3ccc(OC(F)(F)F)cc3)C2)cc1OC,-5.99% (inactive)
17,CCc1ccc(NC(=O)N2CCN(C(=O)c3nsc4ccccc34)CC2)cc1,-22.5% (inactive)
18,C/C(=C\C(=O)c1ccccc1)Nc1cccc(O)c1,-30.1% (active)
19,CCN(CC)S(=O)(=O)c1ccc2c(c1)N(CC(=O)NCC(C)c1ccccc1)C(=O)CO2 (stereo unspecified),6.95% (inactive)

row,SMILES,"activity change, negative = inhibition"
1,COc1cc(NC(=O)COc2ccccc2Cl)ccc1NC(=O)C(C)C,0.361% (inactive)
2,CCc1ccc(-n2nnc(-c3nc(-c4ccccc4)no3)c2C)cc1,-9.23% (inactive)
3,O=C(CSc1nc2ccccc2c(=O)n1CCCO)NC1CC1,8.77% (inactive)
4,O=C(NC1(C(F)(F)F)N=C(c2ccccc2)N(C2CCCCC2)C1=O)c1ccccc1F (stereo unspecified),-5.87% (inactive)
5,COc1ccccc1CCNS(=O)(=O)c1cc2c3c(c1)C(C)C(=O)N3CCC2 (stereo unspecified),-6.83% (inactive)
6,O=C(CCCc1ccccc1)NCc1ccccc1,-7.61% (inactive)
7,Cn1nnnc1SCCCNCc1cccc(OCc2ccc(Cl)cc2)c1,-15.2% (inactive)
8,Cc1cc(C)cc(OCC(=O)Nc2nc(-c3ccc(F)cc3)ns2)c1,-4.25% (inactive)
9,CCc1cc2c(-c3ccccc3)cc(=O)oc2c2c1OCN(Cc1ccc(C)cc1)C2,-3.71% (inactive)
10,COc1ccc(C2Nc3ccccc3C(=O)N2c2ccc(Cl)cc2)cc1Cn1cc([N+](=O)[O-])cn1 (stereo unspecified),-30.3% (active)
11,COc1ccc(NC(=O)c2ccc3oc(=O)c(S(=O)(=O)c4ccc(F)cc4)cc3c2)c(OC)c1,4.65% (inactive)
12,CCc1cccc(C)c1NS(=O)(=O)c1ccc(-c2cc(C)no2)s1,24.4% (inactive)
13,CC1=NNC(=O)C1CCC(=O)N/N=C\c1ccc(Cl)c(Cl)c1 (stereo unspecified),6.69% (inactive)
14,CC(C)(C)C(=O)/C(C#N)=C/c1ccc(O)cc1,-33.6% (active)
15,O=C(CC(NCc1cccnc1)C(=O)O)Nc1ccc(O)cc1 (stereo unspecified),0.451% (inactive)
16,O=C(COc1ccc(Cl)cc1)NCc1nnc(SCC(=O)NCC2CCCO2)o1 (stereo unspecified),-31.2% (active)
17,COCCNC(=O)c1ccc(N2CCC3(CC2)OCCO3)c([N+](=O)[O-])c1,-74.3% (active)
18,CCOc1ccc(C2CC(=O)c3c([nH]c(C(=O)OCc4ccccc4)c3C)C2)cc1 (stereo unspecified),-22.3% (inactive)
